“And” between values parts separate entries of the source, which are not always exact repeats. Equal entries are not always repeated. This is part of a sample that, as a whole, favours compounds with a hit. Of some 83,000 tested, about 20% had one in any assay.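 In brief: 96-well plates, 48 h treatment, single concentration, percent growth endpoint.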 The source made the active and inactive calls. How the source made its calls: active means growth percent below 10; inactive means the rest.

What all share (test): NCI-60 one-dose screen, 48 h (100 = growth as untreated, 0 = no growth, -100 = all killed)
One assay relates to SK-MEL-2 melanoma. As to conditions: 10 µM unless noted.
Another assay deals with EKVX NSCLC. As to conditions: 10 µM.
The subject of the next assay is SN12C renal. As to conditions: 10 µM unless noted.
The subject of a further assay is UO-31 renal. As to conditions: 10 µM unless noted.
The next assay concerns TK-10 renal.
In another assay the test system is ACHN renal. As to conditions: 10 µM unless noted.
The subject of a further assay is CAKI-1 renal. As to conditions: 10 µM unless noted.
For another assay, the system named is A498 renal. The conditions noted are these: 10 µM unless noted.
A further assay deals with CCRF-CEM leukemia. The conditions noted are these: 10 µM.
A further assay concerns MOLT-4 leukemia. As to conditions: 10 µM unless noted.
The next assay deals with SR leukemia. The conditions noted are these: 10 µM unless noted.
The next assay relates to RPMI-8226 leukemia. The conditions noted are these: 10 µM unless noted.
For the next assay, the system named is OVCAR-8 ovarian. The conditions noted are these: 10 µM unless noted.
The next assay deals with OVCAR-5 ovarian. As to conditions: 10 µM unless noted.
Another assay concerns IGROV1 ovarian. As to conditions: 10 µM unless noted.
Another assay relates to OVCAR-3 ovarian. As to conditions: 10 µM unless noted.
Another assay has as its system NCI/ADR-RES ovarian. As to conditions: 10 µM unless noted.
Another assay has as its system SK-OV-3 ovarian. The conditions noted are these: 10 µM unless noted.
The subject of another assay is HS 578T breast. The conditions noted are these: 10 µM unless noted.

`CC1CCC2(C(=O)O)CCC3(C)C(=CCC4C5(C)CCC(O)C(C)(C)C5CCC43C)C2C1C` (stereo not drawn): the growth in the assay on SK-MEL-2 melanoma is 82.5% (inactive) and 86.8% (inactive); in the assay with EKVX NSCLC it was 74% (inactive) and 70.8% (inactive); in the assay with SN12C renal, 79.3% (inactive) and 99.7% (inactive); with UO-31 renal, 5.91% (active) and 55.4% (inactive); in the assay with TK-10 renal (10 µM) it was 90.6% (inactive) and 88.5% (inactive); with TK-10 renal (100 µM), -77.6% (active) and -96.8% (active). Moreover, the growth with ACHN renal was 57.7% (inactive) and 76.2% (inactive); with CAKI-1 renal, 40.4% (inactive) and 90.8% (inactive); with A498 renal, 103% (inactive); in the assay with CCRF-CEM leukemia, -22.1% (active) and 35.8% (inactive); in the assay with MOLT-4 leukemia, -11.8% (active) and 84.5% (inactive); in the assay with SR leukemia, 39.3% (inactive) and 46.8% (inactive). Moreover, the growth is 48.5% (inactive) and 83.4% (inactive) in the assay with RPMI-8226 leukemia; 93.3% (inactive) in the assay with OVCAR-8 ovarian; -8.77% (active) and 87.9% (inactive) with OVCAR-5 ovarian; 96.7% (inactive) and 105% (inactive) with IGROV1 ovarian; 56% (inactive) and 101% (inactive) with OVCAR-3 ovarian; 16.5% (inactive) and 97.3% (inactive) with NCI/ADR-RES ovarian.
For `NC(Cc1c[nH]c2ccccc12)C(=O)O` (stereo not drawn), the growth was 110% (inactive) in the assay with SK-MEL-2 melanoma; 93.1% (inactive) and 101% (inactive) with EKVX NSCLC; 101% (inactive) in the assay with SN12C renal; 91.9% (inactive) and 72.6% (inactive) with UO-31 renal; 103% (inactive) and 98.8% (inactive) with TK-10 renal (10 µM unless noted); 99.8% (inactive) and 100% (inactive) in the assay with ACHN renal. Further, the growth was 85% (inactive) in the assay on CAKI-1 renal; 109% (inactive) and 106% (inactive) in the assay on A498 renal; 105% (inactive) and 102% (inactive) in the assay on CCRF-CEM leukemia; 3.12% (active) and 100% (inactive) with MOLT-4 leukemia; 53.3% (inactive) and 105% (inactive) in the assay on SR leukemia; 58.3% (inactive) and 93.5% (inactive) in the assay with OVCAR-8 ovarian. The growth was 91.7% (inactive) and 103% (inactive) in the assay on OVCAR-5 ovarian; 106% (inactive) and 105% (inactive) in the assay on SK-OV-3 ovarian; 105% (inactive) and 120% (inactive) with IGROV1 ovarian; 120% (inactive) and 107% (inactive) with OVCAR-3 ovarian; 115% (inactive) and 95.3% (inactive) with HS 578T breast; 105% (inactive) and 111% (inactive) in the assay on NCI/ADR-RES ovarian.
Consider `N#CC(C#N)N=Nc1ccc(Cl)cc1`, for which the growth is 77.3% (inactive) with SK-MEL-2 melanoma; 77% (inactive) in the assay on EKVX NSCLC; 33.5% (inactive) in the assay with SN12C renal; 10.6% (inactive) with UO-31 renal; 42.9% (inactive) in the assay on TK-10 renal (10 µM unless noted); 26.9% (inactive) with ACHN renal. In addition, the growth with CAKI-1 renal is 4.49% (active); with A498 renal, 86% (inactive); in the assay on CCRF-CEM leukemia it was 28.6% (inactive); in the assay with MOLT-4 leukemia, 37.6% (inactive); in the assay on SR leukemia, 53.7% (inactive); in the assay on OVCAR-8 ovarian it was 62.1% (inactive). Besides, the growth is 72.6% (inactive) in the assay on OVCAR-5 ovarian; 45.8% (inactive) in the assay with SK-OV-3 ovarian; 69.4% (inactive) in the assay on IGROV1 ovarian; 15.2% (inactive) in the assay on OVCAR-3 ovarian; 81.8% (inactive) in the assay on HS 578T breast; 72.2% (inactive) in the assay on NCI/ADR-RES ovarian.
In the case of `O=[N+]([O-])c1cccc(SSc2cccc([N+](=O)[O-])c2)c1`, the growth was 98.5% (inactive) in the assay with SK-MEL-2 melanoma; 106% (inactive) in the assay with EKVX NSCLC; 93.7% (inactive) in the assay on SN12C renal; 86.5% (inactive) with UO-31 renal; 109% (inactive) with TK-10 renal (10 µM unless noted); 99.5% (inactive) in the assay with ACHN renal. The growth with CAKI-1 renal was 103% (inactive); in the assay with A498 renal it was 119% (inactive); in the assay on CCRF-CEM leukemia, 50.6% (inactive); in the assay on MOLT-4 leukemia, 82.1% (inactive); with SR leukemia, 81% (inactive); with OVCAR-8 ovarian it was 100% (inactive). The growth in the assay on OVCAR-5 ovarian is 104% (inactive); with SK-OV-3 ovarian it was 97.8% (inactive); with IGROV1 ovarian, 109% (inactive); in the assay with OVCAR-3 ovarian, 127% (inactive); in the assay on NCI/ADR-RES ovarian, 116% (inactive).
Regarding `Cc1ccc(=O)[nH]n1`, the growth with SK-MEL-2 melanoma was 116% (inactive) and 99.5% (inactive); with EKVX NSCLC, 114% (inactive) and 115% (inactive); in the assay with SN12C renal, 107% (inactive) and 99.3% (inactive); in the assay with UO-31 renal, 90.9% (inactive) and 95.1% (inactive); with TK-10 renal (10 µM unless noted), 110% (inactive) and 101% (inactive); in the assay with ACHN renal, 114% (inactive) and 108% (inactive). Also, the growth is 103% (inactive) and 97.7% (inactive) with CAKI-1 renal; 110% (inactive) and 94.1% (inactive) with A498 renal; 107% (inactive) and 99.6% (inactive) in the assay on CCRF-CEM leukemia; 105% (inactive) and 101% (inactive) in the assay on MOLT-4 leukemia; 98.9% (inactive) and 93% (inactive) in the assay on SR leukemia; 100% (inactive) and 102% (inactive) with OVCAR-8 ovarian. Moreover, the growth with OVCAR-5 ovarian was 115% (inactive) and 98.4% (inactive); in the assay on SK-OV-3 ovarian it was 111% (inactive) and 112% (inactive); with IGROV1 ovarian, 106% (inactive); in the assay on OVCAR-3 ovarian it was 106% (inactive) and 107% (inactive); in the assay with NCI/ADR-RES ovarian it was 103% (inactive).

The values above are taken from PubChem BioAssay (NCI).
